# Experimental data reported in publication PMC7862700, “An all-to-all approach to the identification of sequence-specific readers for epigenetic DNA modifications on cytosine”.
# What was measured:
# Test in all cases: DAPPL (digital affinity profiling via proximity ligation, sequencing); 10 mM Tris-HCl pH 7.5, 50 mM NaCl, 1 mM DTT, 4% glycerol, room temperature, 30 min; GST-TFs on glutathione beads, 16-mer random dsDNA library, 0.1% formaldehyde crosslink after washing; high values mean tight binding
# FLI1 = target: T1, FLI1 (Homo sapiens, UniProt Q01543 1-452); details: protein: recombinant; tags: N-terminal GST; dsDNA, one strand shown
# T1 sequence: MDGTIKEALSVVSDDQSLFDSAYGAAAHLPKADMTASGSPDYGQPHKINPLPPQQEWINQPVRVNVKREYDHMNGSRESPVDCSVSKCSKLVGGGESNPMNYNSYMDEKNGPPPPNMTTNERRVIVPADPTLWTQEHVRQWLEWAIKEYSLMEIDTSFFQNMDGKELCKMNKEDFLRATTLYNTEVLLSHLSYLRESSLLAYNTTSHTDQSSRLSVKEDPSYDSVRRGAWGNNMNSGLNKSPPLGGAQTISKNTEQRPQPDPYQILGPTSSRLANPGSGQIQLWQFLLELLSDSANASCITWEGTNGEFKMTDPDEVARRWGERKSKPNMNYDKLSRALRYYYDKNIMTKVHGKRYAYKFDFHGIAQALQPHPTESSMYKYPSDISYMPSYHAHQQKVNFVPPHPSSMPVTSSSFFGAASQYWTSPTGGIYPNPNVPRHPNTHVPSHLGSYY
# Outline: (§1)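 Sequencing on an Illumina NextSeq500 followed washing, crosslinking with 0.1% formaldehyde, proximity ligation (BsaI/T4 ligase, 1 h, 37 °C) and PCR amplification of pools that had been incubated for 30 min at room temperature with 200 nmole of a random double-stranded 16-mer DNA library in Tris/NaCl/DTT/glycerol buffer. Each pool held DNA-barcoded human transcription factors, expressed in yeast as GST fusions and captured on glutathione beads, plus a tag-only sample. Binding signal is a hexamer's read frequency for a factor divided by its frequency in the tag-only sample.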
# ELK1 = target: T2, ELK1 (Homo sapiens, UniProt P19419 1-428); details: protein: recombinant; tags: N-terminal GST; dsDNA, one strand shown
# T2 sequence: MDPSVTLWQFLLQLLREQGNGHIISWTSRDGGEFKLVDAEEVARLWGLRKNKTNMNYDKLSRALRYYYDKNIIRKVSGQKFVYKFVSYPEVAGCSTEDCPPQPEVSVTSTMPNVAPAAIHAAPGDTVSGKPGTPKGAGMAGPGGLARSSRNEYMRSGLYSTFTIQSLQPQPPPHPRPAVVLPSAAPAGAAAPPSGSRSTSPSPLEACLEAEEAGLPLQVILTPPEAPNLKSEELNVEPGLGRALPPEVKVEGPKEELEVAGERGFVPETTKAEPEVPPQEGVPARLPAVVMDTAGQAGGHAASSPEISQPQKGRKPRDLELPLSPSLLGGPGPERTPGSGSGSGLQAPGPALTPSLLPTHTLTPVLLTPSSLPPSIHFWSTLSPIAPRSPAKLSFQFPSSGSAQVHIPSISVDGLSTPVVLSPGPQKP
# Outline: as §1
# GABPA = target: T3, GABPA (Homo sapiens, UniProt Q06546 1-454); details: protein: recombinant; tags: N-terminal GST; dsDNA, one strand shown
# T3 sequence: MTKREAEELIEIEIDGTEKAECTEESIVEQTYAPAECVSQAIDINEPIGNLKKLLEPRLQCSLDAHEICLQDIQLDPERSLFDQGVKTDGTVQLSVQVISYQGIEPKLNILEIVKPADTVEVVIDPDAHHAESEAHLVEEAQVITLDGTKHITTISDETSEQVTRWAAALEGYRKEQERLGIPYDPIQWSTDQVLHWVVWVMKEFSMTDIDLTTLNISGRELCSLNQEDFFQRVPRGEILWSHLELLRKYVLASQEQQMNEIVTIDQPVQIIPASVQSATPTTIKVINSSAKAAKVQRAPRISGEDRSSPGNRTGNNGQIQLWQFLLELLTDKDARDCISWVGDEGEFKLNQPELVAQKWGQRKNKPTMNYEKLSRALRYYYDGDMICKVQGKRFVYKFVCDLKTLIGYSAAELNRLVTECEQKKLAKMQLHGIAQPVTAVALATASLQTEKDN
# Outline: as §1
# ERG = target: T4, ERG (Homo sapiens, UniProt P11308 1-479); details: protein: recombinant; tags: N-terminal GST; dsDNA, one strand shown
# T4 sequence: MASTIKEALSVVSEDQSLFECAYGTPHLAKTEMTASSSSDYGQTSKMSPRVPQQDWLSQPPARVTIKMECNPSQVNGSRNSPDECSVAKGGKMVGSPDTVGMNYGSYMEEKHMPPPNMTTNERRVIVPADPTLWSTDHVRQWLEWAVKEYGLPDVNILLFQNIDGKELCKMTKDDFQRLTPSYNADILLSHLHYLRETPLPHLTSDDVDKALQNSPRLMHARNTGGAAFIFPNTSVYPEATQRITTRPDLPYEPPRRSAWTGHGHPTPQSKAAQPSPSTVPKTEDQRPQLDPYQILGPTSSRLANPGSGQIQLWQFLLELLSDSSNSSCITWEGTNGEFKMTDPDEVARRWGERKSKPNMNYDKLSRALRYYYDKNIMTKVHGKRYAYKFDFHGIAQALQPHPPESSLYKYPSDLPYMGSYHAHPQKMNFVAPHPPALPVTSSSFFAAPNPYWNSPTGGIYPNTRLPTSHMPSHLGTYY
# Outline: as §1
# ELF1 = ELF1 (Homo sapiens, UniProt P32519 1-619); details: protein: recombinant; tags: N-terminal GST; dsDNA, one strand shown
# Outline: as §1
# EHF = target: T5, EHF (Homo sapiens, UniProt Q9NZC4 1-300); details: protein: recombinant; tags: N-terminal GST; dsDNA, one strand shown
# T5 sequence: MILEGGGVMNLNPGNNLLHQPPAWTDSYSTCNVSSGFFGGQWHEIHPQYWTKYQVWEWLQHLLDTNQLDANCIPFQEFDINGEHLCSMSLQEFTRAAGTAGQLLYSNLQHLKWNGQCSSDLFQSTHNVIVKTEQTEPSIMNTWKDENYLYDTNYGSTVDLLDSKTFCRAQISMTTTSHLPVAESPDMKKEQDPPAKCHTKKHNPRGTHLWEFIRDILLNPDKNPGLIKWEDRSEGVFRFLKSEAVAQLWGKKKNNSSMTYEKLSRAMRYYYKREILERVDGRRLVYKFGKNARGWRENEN
# Outline: as §1
# SPI1 = SPI1 (Homo sapiens, UniProt P17947 1-270); details: protein: recombinant; tags: N-terminal GST; dsDNA, one strand shown
# Outline: as §1
# SPIB = SPIB (Homo sapiens, UniProt Q01892 1-262); details: protein: recombinant; tags: N-terminal GST; dsDNA, one strand shown
# Outline: as §1
# ELK3 = target: T6, ELK3 (Homo sapiens, UniProt P41970 1-407); details: protein: recombinant; tags: N-terminal GST; dsDNA, one strand shown
# T6 sequence: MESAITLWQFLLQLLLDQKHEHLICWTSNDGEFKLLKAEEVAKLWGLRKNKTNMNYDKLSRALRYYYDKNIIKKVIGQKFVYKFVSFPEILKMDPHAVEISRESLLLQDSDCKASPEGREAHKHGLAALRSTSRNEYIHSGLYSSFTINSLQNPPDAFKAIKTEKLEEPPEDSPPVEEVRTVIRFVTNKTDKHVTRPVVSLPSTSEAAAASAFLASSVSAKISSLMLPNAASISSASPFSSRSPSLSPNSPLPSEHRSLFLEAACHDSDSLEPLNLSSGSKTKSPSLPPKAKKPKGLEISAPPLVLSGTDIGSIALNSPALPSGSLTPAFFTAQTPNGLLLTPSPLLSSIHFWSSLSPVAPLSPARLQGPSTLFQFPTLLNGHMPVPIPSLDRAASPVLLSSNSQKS
# Outline: as §1
# FEV = target: T7, FEV (Homo sapiens, UniProt Q99581 1-238); details: protein: recombinant; tags: N-terminal GST; dsDNA, one strand shown
# T7 sequence: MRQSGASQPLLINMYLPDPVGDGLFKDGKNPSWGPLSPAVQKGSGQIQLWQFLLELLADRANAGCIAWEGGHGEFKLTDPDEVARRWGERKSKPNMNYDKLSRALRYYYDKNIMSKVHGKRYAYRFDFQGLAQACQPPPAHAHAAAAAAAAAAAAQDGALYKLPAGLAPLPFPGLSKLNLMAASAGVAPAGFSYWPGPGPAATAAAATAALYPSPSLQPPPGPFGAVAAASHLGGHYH
# Outline: as §1
# ETV5 = ETV5 (Homo sapiens, UniProt P41161 1-510); details: protein: recombinant; tags: N-terminal GST; dsDNA, one strand shown
# Outline: as §1
# HSF1 = HSF1 (Homo sapiens, UniProt Q00613 1-529); details: protein: recombinant; tags: N-terminal GST; chain copies: 3; dsDNA, one strand shown
# Outline: as §1
# SPIC = target: T8, SPIC (Homo sapiens, UniProt Q8N5J4 1-248); details: protein: recombinant; tags: N-terminal GST; dsDNA, one strand shown
# T8 sequence: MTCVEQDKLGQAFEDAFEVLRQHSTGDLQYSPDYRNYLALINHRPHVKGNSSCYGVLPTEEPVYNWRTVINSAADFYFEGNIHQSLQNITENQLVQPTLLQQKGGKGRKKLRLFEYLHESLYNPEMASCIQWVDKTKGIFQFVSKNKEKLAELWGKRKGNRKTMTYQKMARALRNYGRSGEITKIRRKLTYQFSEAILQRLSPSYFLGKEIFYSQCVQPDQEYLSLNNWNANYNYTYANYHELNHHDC
# Outline: as §1
# ELF4 = ELF4 (Homo sapiens, UniProt Q99607 1-663); details: protein: recombinant; tags: N-terminal GST; dsDNA, one strand shown
# Outline: as §1
# ELK4 = target: T9, ELK4 (Homo sapiens, UniProt P28324-2 1-405); details: protein: recombinant; tags: N-terminal GST; dsDNA, one strand shown
# T9 sequence: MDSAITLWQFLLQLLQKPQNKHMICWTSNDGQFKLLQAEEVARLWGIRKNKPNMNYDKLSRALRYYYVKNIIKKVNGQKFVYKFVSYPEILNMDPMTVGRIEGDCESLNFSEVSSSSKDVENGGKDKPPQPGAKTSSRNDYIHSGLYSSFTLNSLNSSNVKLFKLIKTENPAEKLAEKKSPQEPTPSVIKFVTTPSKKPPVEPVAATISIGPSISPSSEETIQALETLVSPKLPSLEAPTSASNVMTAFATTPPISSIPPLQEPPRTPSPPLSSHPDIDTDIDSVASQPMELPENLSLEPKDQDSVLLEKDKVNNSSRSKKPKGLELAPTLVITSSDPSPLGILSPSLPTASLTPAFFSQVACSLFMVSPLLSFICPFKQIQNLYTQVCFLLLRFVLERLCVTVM
# Outline: as §1
# ETV2 = target: T10, ETV2 (Homo sapiens, UniProt O00321 1-342); details: protein: recombinant; tags: N-terminal GST; dsDNA, one strand shown
# T10 sequence: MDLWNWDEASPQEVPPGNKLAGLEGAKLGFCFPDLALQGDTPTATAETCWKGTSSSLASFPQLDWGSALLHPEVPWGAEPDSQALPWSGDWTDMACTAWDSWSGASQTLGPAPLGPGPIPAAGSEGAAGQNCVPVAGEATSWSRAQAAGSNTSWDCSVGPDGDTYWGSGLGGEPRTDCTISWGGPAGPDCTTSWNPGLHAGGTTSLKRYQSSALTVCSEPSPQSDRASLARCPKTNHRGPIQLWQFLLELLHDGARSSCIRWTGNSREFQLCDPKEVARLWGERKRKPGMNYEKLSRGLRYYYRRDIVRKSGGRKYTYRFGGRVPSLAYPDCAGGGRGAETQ
# Outline: as §1
# ELF3 = target: T11, ELF3 (Homo sapiens, UniProt P78545 1-371); details: protein: recombinant; tags: N-terminal GST; dsDNA, one strand shown
# T11 sequence: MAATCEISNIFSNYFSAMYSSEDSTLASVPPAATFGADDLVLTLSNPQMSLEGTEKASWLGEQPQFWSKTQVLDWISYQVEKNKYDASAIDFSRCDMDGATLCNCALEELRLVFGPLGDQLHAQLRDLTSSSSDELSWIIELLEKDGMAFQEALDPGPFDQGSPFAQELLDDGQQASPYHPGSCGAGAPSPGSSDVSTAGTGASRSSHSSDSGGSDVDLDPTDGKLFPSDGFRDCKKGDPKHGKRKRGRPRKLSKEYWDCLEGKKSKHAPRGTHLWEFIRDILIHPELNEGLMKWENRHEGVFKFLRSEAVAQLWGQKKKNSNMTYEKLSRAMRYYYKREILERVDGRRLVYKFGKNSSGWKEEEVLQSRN
# Outline: as §1
# CRX = CRX (Homo sapiens, UniProt O43186 1-299); details: protein: recombinant; tags: N-terminal GST; dsDNA, one strand shown
# Outline: as §1
# ETV1 = ETV1 (Homo sapiens, UniProt P50549 1-477); details: protein: recombinant; tags: N-terminal GST; dsDNA, one strand shown
# Outline: as §1
# ELF1, sequence (P32519 whole entry): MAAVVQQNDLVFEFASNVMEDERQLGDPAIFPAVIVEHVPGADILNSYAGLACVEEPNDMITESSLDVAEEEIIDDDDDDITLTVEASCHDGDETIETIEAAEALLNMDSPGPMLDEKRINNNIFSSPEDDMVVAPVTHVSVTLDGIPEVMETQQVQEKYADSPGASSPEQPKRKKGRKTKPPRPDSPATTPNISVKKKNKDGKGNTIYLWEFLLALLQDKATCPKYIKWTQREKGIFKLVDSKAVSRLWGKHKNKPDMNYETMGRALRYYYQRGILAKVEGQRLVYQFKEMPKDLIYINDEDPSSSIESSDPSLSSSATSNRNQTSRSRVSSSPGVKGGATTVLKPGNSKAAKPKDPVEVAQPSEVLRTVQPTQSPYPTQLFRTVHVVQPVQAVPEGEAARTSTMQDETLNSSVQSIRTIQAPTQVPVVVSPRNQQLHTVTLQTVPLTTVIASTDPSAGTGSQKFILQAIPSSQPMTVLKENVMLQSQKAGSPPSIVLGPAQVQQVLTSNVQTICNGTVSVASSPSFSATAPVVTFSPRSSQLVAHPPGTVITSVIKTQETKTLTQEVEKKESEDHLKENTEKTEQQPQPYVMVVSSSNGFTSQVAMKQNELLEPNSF
# ETV1, sequence (P50549 whole entry): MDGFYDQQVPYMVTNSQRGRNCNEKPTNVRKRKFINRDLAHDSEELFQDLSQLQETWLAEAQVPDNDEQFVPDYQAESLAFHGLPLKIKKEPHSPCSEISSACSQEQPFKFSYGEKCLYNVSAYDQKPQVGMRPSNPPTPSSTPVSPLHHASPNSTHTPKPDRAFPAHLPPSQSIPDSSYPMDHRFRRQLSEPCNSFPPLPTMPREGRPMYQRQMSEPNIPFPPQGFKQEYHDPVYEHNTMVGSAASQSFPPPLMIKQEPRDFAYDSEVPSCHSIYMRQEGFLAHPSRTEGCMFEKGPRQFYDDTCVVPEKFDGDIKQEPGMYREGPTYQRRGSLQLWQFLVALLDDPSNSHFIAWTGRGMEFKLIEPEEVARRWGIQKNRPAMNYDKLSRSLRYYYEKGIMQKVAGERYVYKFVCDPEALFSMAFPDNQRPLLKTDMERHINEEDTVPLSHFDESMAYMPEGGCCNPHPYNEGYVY
# CRX, sequence (O43186 whole entry): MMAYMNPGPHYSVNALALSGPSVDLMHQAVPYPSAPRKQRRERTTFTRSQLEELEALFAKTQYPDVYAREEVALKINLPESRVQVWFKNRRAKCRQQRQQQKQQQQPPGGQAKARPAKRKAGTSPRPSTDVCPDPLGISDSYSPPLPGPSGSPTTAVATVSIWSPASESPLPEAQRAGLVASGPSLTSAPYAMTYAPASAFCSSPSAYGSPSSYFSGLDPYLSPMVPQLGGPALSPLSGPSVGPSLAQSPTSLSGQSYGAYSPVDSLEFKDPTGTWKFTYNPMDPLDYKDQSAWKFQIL
# ELF4, sequence (Q99607 whole entry): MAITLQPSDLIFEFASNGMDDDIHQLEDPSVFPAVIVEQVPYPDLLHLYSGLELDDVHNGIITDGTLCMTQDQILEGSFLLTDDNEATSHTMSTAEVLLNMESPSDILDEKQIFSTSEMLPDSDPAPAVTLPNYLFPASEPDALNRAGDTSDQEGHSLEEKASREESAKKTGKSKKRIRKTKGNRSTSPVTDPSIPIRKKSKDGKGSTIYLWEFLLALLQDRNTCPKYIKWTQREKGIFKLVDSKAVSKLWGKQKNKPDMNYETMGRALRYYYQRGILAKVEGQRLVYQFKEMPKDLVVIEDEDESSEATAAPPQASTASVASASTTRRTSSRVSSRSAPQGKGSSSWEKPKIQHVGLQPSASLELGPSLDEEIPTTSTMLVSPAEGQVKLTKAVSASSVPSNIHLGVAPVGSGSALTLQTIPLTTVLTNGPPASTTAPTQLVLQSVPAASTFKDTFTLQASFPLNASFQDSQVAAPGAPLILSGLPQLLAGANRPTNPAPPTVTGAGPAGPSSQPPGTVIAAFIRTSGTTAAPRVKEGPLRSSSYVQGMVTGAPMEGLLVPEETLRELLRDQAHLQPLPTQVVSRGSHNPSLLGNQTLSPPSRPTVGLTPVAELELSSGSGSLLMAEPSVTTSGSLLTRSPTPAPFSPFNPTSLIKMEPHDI
# SPIB, sequence (Q01892 whole entry): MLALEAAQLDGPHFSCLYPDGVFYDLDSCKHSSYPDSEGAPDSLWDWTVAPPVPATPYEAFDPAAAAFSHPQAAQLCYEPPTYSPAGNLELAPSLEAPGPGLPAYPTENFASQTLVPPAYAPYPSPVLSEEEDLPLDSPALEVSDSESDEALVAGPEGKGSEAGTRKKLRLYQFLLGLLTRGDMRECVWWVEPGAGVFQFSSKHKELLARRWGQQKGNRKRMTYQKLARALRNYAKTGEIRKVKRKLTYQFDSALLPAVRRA
# HSF1, sequence (Q00613 whole entry): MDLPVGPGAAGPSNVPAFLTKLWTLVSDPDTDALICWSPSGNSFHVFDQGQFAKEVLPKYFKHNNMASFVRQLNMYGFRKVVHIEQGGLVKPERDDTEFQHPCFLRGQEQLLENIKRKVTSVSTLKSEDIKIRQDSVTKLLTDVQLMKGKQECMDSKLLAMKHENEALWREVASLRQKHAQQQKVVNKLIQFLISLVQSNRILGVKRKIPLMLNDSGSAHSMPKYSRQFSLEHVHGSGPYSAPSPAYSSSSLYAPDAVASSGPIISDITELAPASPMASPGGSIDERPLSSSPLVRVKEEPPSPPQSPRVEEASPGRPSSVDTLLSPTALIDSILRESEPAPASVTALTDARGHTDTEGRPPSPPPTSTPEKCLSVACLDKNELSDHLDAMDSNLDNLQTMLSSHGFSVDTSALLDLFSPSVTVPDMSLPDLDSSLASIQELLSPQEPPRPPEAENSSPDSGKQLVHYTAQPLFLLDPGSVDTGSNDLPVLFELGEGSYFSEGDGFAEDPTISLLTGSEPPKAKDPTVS
# ETV5, sequence (P41161 whole entry): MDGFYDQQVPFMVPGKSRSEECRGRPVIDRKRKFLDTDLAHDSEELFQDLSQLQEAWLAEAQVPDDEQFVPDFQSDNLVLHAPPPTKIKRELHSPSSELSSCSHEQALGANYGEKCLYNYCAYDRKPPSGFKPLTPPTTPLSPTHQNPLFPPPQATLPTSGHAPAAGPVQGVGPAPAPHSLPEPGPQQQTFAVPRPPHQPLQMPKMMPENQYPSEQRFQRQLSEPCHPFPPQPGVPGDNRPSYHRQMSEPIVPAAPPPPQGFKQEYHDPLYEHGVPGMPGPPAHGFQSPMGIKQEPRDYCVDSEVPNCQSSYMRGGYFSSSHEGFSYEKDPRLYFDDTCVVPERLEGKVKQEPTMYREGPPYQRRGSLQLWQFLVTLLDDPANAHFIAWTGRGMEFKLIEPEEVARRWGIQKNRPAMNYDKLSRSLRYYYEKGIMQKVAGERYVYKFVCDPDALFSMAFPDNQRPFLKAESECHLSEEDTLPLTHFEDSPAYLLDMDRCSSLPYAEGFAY
sequence,measurement,setting,value
AAGATG,binding signal,FLI1,"1.17 fold enrichment (6-mer frequency, TF over GST control)"
same,binding signal,ELK1,"1.17 fold enrichment (6-mer frequency, TF over GST control)"
same,binding signal,GABPA,"1.11 fold enrichment (6-mer frequency, TF over GST control)"
same,binding signal,ERG,"1.11 fold enrichment (6-mer frequency, TF over GST control)"
same,binding signal,ELF1,"1.09 fold enrichment (6-mer frequency, TF over GST control)"
same,binding signal,EHF,"1.1 fold enrichment (6-mer frequency, TF over GST control)"
same,binding signal,SPI1,"1.09 fold enrichment (6-mer frequency, TF over GST control)"
same,binding signal,SPIB,"1.16 fold enrichment (6-mer frequency, TF over GST control)"
same,binding signal,ELK3,"1.19 fold enrichment (6-mer frequency, TF over GST control)"
same,binding signal,FEV,"1.01 fold enrichment (6-mer frequency, TF over GST control)"
same,binding signal,ETV5,"1.14 fold enrichment (6-mer frequency, TF over GST control)"
same,binding signal,HSF1,"1.19 fold enrichment (6-mer frequency, TF over GST control)"
same,binding signal,SPIC,"1.1 fold enrichment (6-mer frequency, TF over GST control)"
same,binding signal,ELF4,"1.24 fold enrichment (6-mer frequency, TF over GST control)"
same,binding signal,ELK4,"1.22 fold enrichment (6-mer frequency, TF over GST control)"
same,binding signal,ETV2,"1.13 fold enrichment (6-mer frequency, TF over GST control)"
same,binding signal,ELF3,"1.19 fold enrichment (6-mer frequency, TF over GST control)"
same,binding signal,CRX,"1.27 fold enrichment (6-mer frequency, TF over GST control)"
same,binding signal,ETV1,"1.12 fold enrichment (6-mer frequency, TF over GST control)"
